Source: PubChem (National Center for Advancing Translational Sciences (NCATS))
Marburg entry inh = blocks Marburg virus binding to or entry into cells | Marburg virus pseudotyped entry inhibition, cell reporter | Potency, µM (highest dose often 37.8 µM), inactives show at the top dose activity change, negative = inhibition, actives largely listed as inhibitors | 1.8% of 300,000 active | AID 540276; calls by dose curve; tested in HEK293 cells; further: potency means the concentration at half of the fitted maximal effect
LASV entry inh = blocks Lassa virus binding to or entry into cells; Lassa virus pseudotype entry inhibition, cell reporter; Potency, µM (titrated, usually from 37.9 µM), for inactives: at the highest dose activity change, negative = inhibition, hits mostly inhibitors; 1.2% of 300,000 active; AID 540256; calls by dose curve; tested in HEK293 cells; further: potency means the concentration at half of the fitted maximal effect; nearly all actives have a fitted effect of over 50% in size
HCMV antiviral = inhibitors of human cytomegalovirus; HFF cells, HCMV-luciferase reporter, 72 h; stronger effect = lower value; activity change, negative = inhibition, % at 57.5 µM; 4.5% of 410,000 active; in the data active means activity change below about -60%; inconclusive means no clear call, values can overlap the other calls; inactive means above about -39%
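Steps: HFFs plated, 16 h 37C; compounds added; HCMV-luciferase added to MOI 1 PFU/cell; 72 h 37C; OneGlo reagent, 5 min room temperature; luminescence read, normalized to controls.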
Vaccinia Venus = inhibitors of vaccinia virus (Venus reporter); Potency, µM (doses to about 36.5 µM), without a hit: at the top dose activity change, negative = inhibition, most hits filed as inhibitors; Vaccinia virus Venus reporter expression, fluorescence; 0.46% of 330,000 active; calls by dose curve; tested in A549 cells; further: potency means the concentration at half of the fitted maximal effect; nearly all actives have a fitted effect of over 30% in size
Vaccinia mCherry = inhibitors of vaccinia virus infection (mCherry reporter signal); Vaccinia virus mCherry reporter infection, fluorescence; Potency, µM (doses to about 36.5 µM), inactives show at the highest dose activity change, negative = inhibition, hits mostly inhibitors; 0.63% of 310,000 active; calls by dose curve; tested in A549 cells; further: potency means the concentration at half of the fitted maximal effect; nearly all actives have a fitted effect of over 35% in size
FMDV inh = blocks foot and mouth disease virus; FMDV antiviral cell-based qHTS; Potency, µM (doses to about 57.9 µM), for inactives: at the highest dose activity change, negative = inhibition, most hits filed as inhibitors; 1.2% of 410,000 active; AID 1159524; calls by dose curve; tested in HEK293T cells; further: read-out not given here; potency means the concentration at half of the fitted maximal effect; nearly all actives have a fitted effect of over 45% in size
* hit, by the source's call; i = inactive; ? = inconclusive; . = no result shown; [ ] = remark or other dose. Compounds with a hit are over-represented: about 6.5% of the library has one in this group of screens. On the % scale 0 is the no-effect control and ±100 the full control effect.

SMILES	Marburg entry inh	LASV entry inh	HCMV antiviral	Vaccinia Venus	Vaccinia mCherry	FMDV inh
COc1ccc(NC(=O)c2cc(-c3ccccn3)nc3ccccc23)cc1S(=O)(=O)N(C)C	15.8µM*	?	-11.1	-12.6%	-1.1%	?
Cc1cc(C)nc(S[C@@H]2C[C@@H](C(=O)N3CCCN(C)CC3)N(Cc3cc(F)ccc3F)C2)n1	.	.	.	-5.6%	-12.5%	-3.8%
COc1ccc2c(c1)c1c(c(=O)n(CCc3ccccc3)c(=O)n1Cc1cccc(F)c1)n2C	.	5.7%[46.1 µM]	38.1	-17.0%	-21.1%	-17.3%
Cc1cc(F)ccc1NC(=O)CCS(=O)(=O)c1cc2c(cc1C)NC(=O)CO2	.	5.6%[46.1 µM]	-104.7*	-2.5%	-2.8%	-6.8%
CCN(CC)P(=O)(Nc1ccccc1Br)c1ccc(N(C)C)cc1NC(=O)c1ccco1 (configuration not stated)	?	-17.4%[46.1 µM]	-60.5*	-1.7%	-11.5%	?
O=C(COc1ccc2c(c1)CCC2)Nc1ccccn1	?	11.2µM*	51.3	-3.0%	-17.8%	-87.3%
Cc1cc2c(c(-c3cnccn3)c1)OC(CNC(=O)c1c(F)cccc1Cl)C2 (configuration not stated)	.	.	.	0.5%	-6.8%	-13.0%
O=C(NCc1ccccc1)c1nc(S(=O)(=O)Cc2ccc(F)cc2)ncc1Cl	?	?	-97.9*	-13.7%[7.34 µM]	-11.8%[7.34 µM]	31.6µM*
CCCOc1ccc(C(=O)NCCN2CCOCC2)cc1	16.2%	7.5%	11.8	-18.4%	i	5.7%
COc1ccc(CNc2nc3ccccc3n2C)c(O)c1	11.2µM*	?	85.0	-7.9%	-25.2%	11.4%
COc1ccccc1CN1C[C@@H]2C[C@@H](c3ccc(C)c(C)c3)N3CCC[C@@]23C1=O	?	0.7%	-37.1	-1.2%	?	34.0%
O=C(/C(=C/c1ccc(Cl)cc1)c1nc2ccccc2[nH]1)c1ccccc1	?	4.11µM*	-95.7*	?	?	?
CN(C1CCCCC1)S(=O)(=O)c1ccc(NC(=O)c2ccco2)cc1	-5.9%	11.2µM*	-35.8	-13.6%	.	-7.2%
COc1ccc(-c2coc3c(C(=O)NCc4cccc(Cl)c4)cccc23)c(C)c1	.	.	-62.1*	-22.3%	-25.8%	0.0%
CCN(CC)C(=O)c1cccc(-c2csc(C(O)c3ccc(OC)cc3)n2)c1 (configuration not stated)	.	.	-12.6	-2.2%	i	?
COc1cccc(CNC(=O)c2ccc(-c3nc(COc4ccccc4)c(C)o3)cc2)c1	.	27.2%[46.1 µM]	-1.8	-22.8%	-22.1%	-0.9%
Cn1c(/C=N/Nc2nc3ccccc3[nH]2)nc2ccccc21	?	?	-83.0*	-11.5%	?	-23.4%
COc1ccc(C2=Nn3c(nnc3-c3ccccc3OC)SC2)cc1OCC1CC1	.	.	-84.0*	.	.	?
CC(=O)c1cccc([N+](=O)[O-])c1	.	.	-26.4	-13.5%	-16.9%	-11.3%
O=C(c1cc(-c2ccc(O)cc2)on1)N1CCN(c2ccc(F)cc2)CC1	.	.	-62.6*	-13.4%	13.5%	-29.7%
CCCS(=O)(=O)Nc1cc2c(cc1NCc1ccccc1)n(C)c(=O)n2C	54.9%[46.1 µM]	1.4%[46.1 µM]	-8.5	4.6%	-7.2%	16.6%
CCCC(=O)Nc1nc(-c2ccccc2)ns1	?	20.6µM*	54.8	-14.8%	-2.9%	17.0%
CC(C)c1nc2ccc(C(=O)NCc3ccc(N(C)C)cc3)cc2o1	.	-3.0%[46.1 µM]	5.0	-11.1%[7.34 µM]	-2.9%[7.34 µM]	4.0%
Fc1cccc(F)c1/C=C/c1ccc2ccccc2n1	?	?	54.7	-12.1%	-12.8%	-50.7%
CCN(c1cccc(C)c1)S(=O)(=O)c1ccc2c(c1)N(C(C)=O)CCS2	?	?	-69.6*	-1.9%	0.9%	-16.0%
SMILES	Marburg entry inh	LASV entry inh	HCMV antiviral	Vaccinia Venus	Vaccinia mCherry	FMDV inh
COCCCNc1nc2c(c(=O)[nH]c(=O)n2C)n1CC(O)COc1ccc(Cl)cc1 (configuration not stated)	6.8%[46.1 µM]	0.3%[46.1 µM]	6.3	-8.0%	-7.5%	-5.5%
CC(CCC(C)[n+]1cccc(C#N)c1)[n+]1cccc(C#N)c1 (configuration not stated)	.	.	.	-5.7%	38.6%	.
Cc1ccc(CNC(=O)CN2C(=O)CSc3ccc(S(=O)(=O)N(C)C)cc32)cc1	.	22.2%[46.1 µM]	7.8	-13.9%	-5.0%	20.7%
O=C(c1ccc2c(c1)OCCO2)N1CCN(c2nc(-c3cccs3)nc3ccccc23)CC1	.	.	.	-18.4%	-5.5%	.
Cc1ccc(NC(=O)c2ccc(S(=O)(=O)N(C)c3ccccc3)cc2)cc1S(=O)(=O)N1CCOCC1	.	.	0.0	.	.	12.6µM*
CCC(Sc1nc2ncccc2[nH]1)C(=O)NC1CCC(C)CC1 (configuration not stated)	.	.	-8.8	-8.4%	-24.3%	0.0%
O=c1[nH]cnc2n[nH]nc12	.	.	.	-18.0%	-28.3%	.
COc1ccc(NC(=O)c2c(C)oc3ccc(O)c(CN4CCN(Cc5ccccc5)CC4)c23)cc1Cl	?	7.94µM*	-13.8	-24.9%	-10.9%	-18.6%
CSc1ccc(Cn2nnc(C(=O)Nc3ccc(C)cc3Cl)c2N)cc1	11.5%[46.1 µM]	-5.7%[46.1 µM]	-78.2*	-29.8%	-16.3%	64.4%
Cc1nc2ccc(NC(=O)CCS(=O)(=O)c3ccc(Cl)cc3)cc2s1	?	-22.1%	?	-24.0%	?	?
CCOC(=O)c1c(C(=O)OCC)c2c3ccccc3cc(C)n2c1C(=O)OC	1.5%[14.2 µM]	.	.	.	.	.
CN(C)CCNc1ccc2ncn3c4ccc(O)cc4c(=O)c1c23	?	?	-93.0*	1.12µM*	0.794µM*	?
Cc1nc2sc(C(c3ccco3)N3CCN(c4ccccc4)CC3)c(O)n2n1 (configuration not stated)	.	.	-100.0*	-20.4%	-19.6%	-10.6%
Oc1ccc(C[C@H]2CNC(=S)N2CC2CCCN2C[C@H](Cc2ccc(O)cc2)N2C[C@H](Cc3ccc(O)cc3)N(CC3CCCCCC3)C2=S)cc1 (some centres not stated)	.	.	-67.3*	?	?	?
CCc1ccc(C2CC(=O)c3c([nH]c(C(=O)OCCOc4ccccc4)c3C)C2)cc1 (configuration not stated)	?	?	-73.5*	-16.0%[7.34 µM]	i[7.34 µM]	?
CC(C)CNCC(=O)N1c2ccccc2Sc2ccccc21	?	-5.5%	-71.4*	-16.1%	i	-5.7%
Cc1ccc(C(=O)Nc2ccc(S(=O)(=O)NCc3ccco3)cc2)cc1	-16.8%	21.8%	29.5	.	.	86.3%
CCCCc1ccc(NC(=O)CSc2nc(=O)n3cc(C)ccc3n2)cc1	-17.7%[46.1 µM]	15.9%	-66.5*	-9.0%	-7.9%	-29.1%
Cc1c(C(=O)NCC(C)(C)N2CCOCC2)cnn1-c1ncc2c(n1)-c1ccccc1CCC2	.	.	.	-7.3%	-13.2%	-10.5%
CCOC(=O)c1c(-c2ccccc2)oc2ccc(O)c(CN(C)C)c12	?	-28.9%	-7.0	.	.	0.0%
